Results reported in PMC7862700, “An all-to-all approach to the identification of sequence-specific readers for epigenetic DNA modifications on cytosine”.

Tests used:
Test in all cases: DAPPL (digital affinity profiling via proximity ligation, sequencing); 10 mM Tris-HCl pH 7.5, 50 mM NaCl, 1 mM DTT, 4% glycerol, room temperature, 30 min; GST-TFs on glutathione beads, 16-mer random dsDNA library, 0.1% formaldehyde crosslink after washing; high values mean tight binding
[1] = molecular target: T1, FLI1 (Homo sapiens, UniProt Q01543 1-452); settings: protein: recombinant; tags: N-terminal GST; dsDNA, one strand shown
T1 sequence: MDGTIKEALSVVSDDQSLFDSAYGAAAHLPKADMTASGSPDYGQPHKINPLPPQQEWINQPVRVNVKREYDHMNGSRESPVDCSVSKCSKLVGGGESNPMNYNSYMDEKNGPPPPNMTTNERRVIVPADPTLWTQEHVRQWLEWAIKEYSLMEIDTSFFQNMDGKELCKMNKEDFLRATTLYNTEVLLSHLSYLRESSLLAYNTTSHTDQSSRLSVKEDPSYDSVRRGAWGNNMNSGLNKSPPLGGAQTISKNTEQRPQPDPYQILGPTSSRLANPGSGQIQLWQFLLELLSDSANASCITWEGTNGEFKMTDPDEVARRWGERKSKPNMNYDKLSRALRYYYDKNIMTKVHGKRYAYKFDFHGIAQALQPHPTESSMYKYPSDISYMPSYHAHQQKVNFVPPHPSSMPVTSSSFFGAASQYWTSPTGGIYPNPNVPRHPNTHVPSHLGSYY
Outline: (§1)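 Binding signal is defined as a hexamer's read frequency for one factor over its frequency for the tag-only sample. To obtain reads, GST-fused human transcription factors were expressed in yeast, captured on glutathione beads, barcoded with DNA and pooled with that sample. Pools met 200 nmole of a 16-mer random double-stranded DNA library in Tris/NaCl/DTT/glycerol buffer for 30 min at room temperature before washing, 0.1% formaldehyde crosslinking, proximity ligation (BsaI/T4 ligase, 1 h, 37 °C), PCR and Illumina NextSeq500 sequencing.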

[2] = molecular target: T2, ELK1 (Homo sapiens, UniProt P19419 1-428); settings: protein: recombinant; tags: N-terminal GST; dsDNA, one strand shown
T2 sequence: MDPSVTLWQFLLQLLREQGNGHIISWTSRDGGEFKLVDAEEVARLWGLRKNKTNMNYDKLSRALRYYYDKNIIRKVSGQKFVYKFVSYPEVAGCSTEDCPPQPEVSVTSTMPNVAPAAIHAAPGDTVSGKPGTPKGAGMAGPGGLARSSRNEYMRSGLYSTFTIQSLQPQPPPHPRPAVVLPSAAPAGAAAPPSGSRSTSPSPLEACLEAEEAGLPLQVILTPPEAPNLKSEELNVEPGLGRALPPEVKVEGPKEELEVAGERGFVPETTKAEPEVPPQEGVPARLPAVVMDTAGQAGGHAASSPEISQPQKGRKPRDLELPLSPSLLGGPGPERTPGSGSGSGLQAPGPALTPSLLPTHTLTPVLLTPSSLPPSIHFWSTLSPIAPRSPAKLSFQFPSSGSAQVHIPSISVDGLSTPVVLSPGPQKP
Outline: as §1

[3] = molecular target: T3, GABPA (Homo sapiens, UniProt Q06546 1-454); settings: protein: recombinant; tags: N-terminal GST; dsDNA, one strand shown
T3 sequence: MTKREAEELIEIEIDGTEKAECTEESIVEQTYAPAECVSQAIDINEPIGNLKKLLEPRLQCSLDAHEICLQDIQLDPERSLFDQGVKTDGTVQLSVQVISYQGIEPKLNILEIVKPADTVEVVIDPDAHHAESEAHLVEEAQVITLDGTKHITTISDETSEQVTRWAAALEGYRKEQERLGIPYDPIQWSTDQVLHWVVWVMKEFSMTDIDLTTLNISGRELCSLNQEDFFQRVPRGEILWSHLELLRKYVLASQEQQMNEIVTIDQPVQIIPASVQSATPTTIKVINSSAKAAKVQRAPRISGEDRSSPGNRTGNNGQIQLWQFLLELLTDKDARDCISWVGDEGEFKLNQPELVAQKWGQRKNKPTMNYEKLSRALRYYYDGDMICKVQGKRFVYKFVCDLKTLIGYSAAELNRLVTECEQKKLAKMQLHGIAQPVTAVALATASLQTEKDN
Outline: as §1

[4] = molecular target: T4, ERG (Homo sapiens, UniProt P11308 1-479); settings: protein: recombinant; tags: N-terminal GST; dsDNA, one strand shown
T4 sequence: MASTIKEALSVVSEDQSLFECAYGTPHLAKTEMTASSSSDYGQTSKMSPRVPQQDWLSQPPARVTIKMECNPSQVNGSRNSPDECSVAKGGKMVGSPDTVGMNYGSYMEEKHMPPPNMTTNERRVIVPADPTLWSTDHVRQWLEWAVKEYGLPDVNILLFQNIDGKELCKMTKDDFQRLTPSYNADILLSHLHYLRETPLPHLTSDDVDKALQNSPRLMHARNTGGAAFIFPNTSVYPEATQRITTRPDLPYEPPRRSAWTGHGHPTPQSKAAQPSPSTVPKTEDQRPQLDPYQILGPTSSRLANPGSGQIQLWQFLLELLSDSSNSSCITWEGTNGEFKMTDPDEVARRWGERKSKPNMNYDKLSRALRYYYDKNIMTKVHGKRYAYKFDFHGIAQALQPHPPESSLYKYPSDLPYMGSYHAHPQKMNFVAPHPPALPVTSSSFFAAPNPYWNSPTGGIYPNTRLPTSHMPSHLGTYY
Outline: as §1

[5] = molecular target: ELF1 (Homo sapiens, UniProt P32519 1-619); settings: protein: recombinant; tags: N-terminal GST; dsDNA, one strand shown
Outline: as §1

[6] = molecular target: T5, EHF (Homo sapiens, UniProt Q9NZC4 1-300); settings: protein: recombinant; tags: N-terminal GST; dsDNA, one strand shown
T5 sequence: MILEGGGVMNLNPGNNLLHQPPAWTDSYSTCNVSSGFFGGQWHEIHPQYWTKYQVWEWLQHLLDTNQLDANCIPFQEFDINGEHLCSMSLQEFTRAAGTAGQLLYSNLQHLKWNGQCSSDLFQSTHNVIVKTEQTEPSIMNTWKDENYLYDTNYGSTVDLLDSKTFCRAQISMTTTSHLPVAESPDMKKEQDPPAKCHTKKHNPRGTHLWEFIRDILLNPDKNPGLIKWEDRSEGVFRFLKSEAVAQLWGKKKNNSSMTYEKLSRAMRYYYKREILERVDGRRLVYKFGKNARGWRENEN
Outline: as §1

[7] = molecular target: SPI1 (Homo sapiens, UniProt P17947 1-270); settings: protein: recombinant; tags: N-terminal GST; dsDNA, one strand shown
Outline: as §1

[8] = molecular target: SPIB (Homo sapiens, UniProt Q01892 1-262); settings: protein: recombinant; tags: N-terminal GST; dsDNA, one strand shown
Outline: as §1

[9] = molecular target: T6, ELK3 (Homo sapiens, UniProt P41970 1-407); settings: protein: recombinant; tags: N-terminal GST; dsDNA, one strand shown
T6 sequence: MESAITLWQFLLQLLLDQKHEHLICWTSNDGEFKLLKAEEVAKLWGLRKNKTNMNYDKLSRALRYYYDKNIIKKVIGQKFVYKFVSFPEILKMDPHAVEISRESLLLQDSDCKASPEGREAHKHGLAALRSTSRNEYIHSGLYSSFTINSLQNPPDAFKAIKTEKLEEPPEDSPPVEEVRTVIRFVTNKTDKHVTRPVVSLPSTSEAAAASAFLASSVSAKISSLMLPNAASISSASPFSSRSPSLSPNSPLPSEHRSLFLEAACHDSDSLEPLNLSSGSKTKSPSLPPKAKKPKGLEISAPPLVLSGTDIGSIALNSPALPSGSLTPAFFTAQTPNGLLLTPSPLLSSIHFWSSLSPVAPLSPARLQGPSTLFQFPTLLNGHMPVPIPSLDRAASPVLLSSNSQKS
Outline: as §1

[10] = molecular target: T7, FEV (Homo sapiens, UniProt Q99581 1-238); settings: protein: recombinant; tags: N-terminal GST; dsDNA, one strand shown
T7 sequence: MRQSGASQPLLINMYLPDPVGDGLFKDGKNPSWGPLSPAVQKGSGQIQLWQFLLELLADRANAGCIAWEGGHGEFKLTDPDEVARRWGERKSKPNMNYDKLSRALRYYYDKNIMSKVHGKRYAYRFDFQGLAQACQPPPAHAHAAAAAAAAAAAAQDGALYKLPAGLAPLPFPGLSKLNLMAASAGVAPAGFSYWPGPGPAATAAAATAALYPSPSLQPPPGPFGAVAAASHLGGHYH
Outline: as §1

[11] = molecular target: ETV5 (Homo sapiens, UniProt P41161 1-510); settings: protein: recombinant; tags: N-terminal GST; dsDNA, one strand shown
Outline: as §1

[12] = molecular target: HSF1 (Homo sapiens, UniProt Q00613 1-529); settings: protein: recombinant; tags: N-terminal GST; chain copies: 3; dsDNA, one strand shown
Outline: as §1

[13] = molecular target: T8, SPIC (Homo sapiens, UniProt Q8N5J4 1-248); settings: protein: recombinant; tags: N-terminal GST; dsDNA, one strand shown
T8 sequence: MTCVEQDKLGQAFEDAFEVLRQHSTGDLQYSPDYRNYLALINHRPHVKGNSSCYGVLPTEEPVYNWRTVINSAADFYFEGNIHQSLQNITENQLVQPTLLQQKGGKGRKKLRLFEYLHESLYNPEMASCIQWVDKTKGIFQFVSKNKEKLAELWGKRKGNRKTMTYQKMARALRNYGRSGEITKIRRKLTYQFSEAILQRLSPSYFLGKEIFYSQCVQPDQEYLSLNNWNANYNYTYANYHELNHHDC
Outline: as §1

[14] = molecular target: ELF4 (Homo sapiens, UniProt Q99607 1-663); settings: protein: recombinant; tags: N-terminal GST; dsDNA, one strand shown
Outline: as §1

[15] = molecular target: T9, ELK4 (Homo sapiens, UniProt P28324-2 1-405); settings: protein: recombinant; tags: N-terminal GST; dsDNA, one strand shown
T9 sequence: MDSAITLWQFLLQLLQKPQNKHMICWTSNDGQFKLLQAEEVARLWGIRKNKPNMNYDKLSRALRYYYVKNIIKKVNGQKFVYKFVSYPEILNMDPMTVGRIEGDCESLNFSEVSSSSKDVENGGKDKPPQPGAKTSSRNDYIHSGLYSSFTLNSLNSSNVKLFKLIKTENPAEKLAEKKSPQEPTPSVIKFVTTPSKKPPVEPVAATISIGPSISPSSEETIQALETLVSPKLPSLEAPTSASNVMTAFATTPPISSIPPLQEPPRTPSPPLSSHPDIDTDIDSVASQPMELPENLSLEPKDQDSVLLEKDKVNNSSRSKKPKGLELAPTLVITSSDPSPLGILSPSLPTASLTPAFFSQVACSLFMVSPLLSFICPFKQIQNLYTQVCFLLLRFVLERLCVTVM
Outline: as §1

[16] = molecular target: T10, ETV2 (Homo sapiens, UniProt O00321 1-342); settings: protein: recombinant; tags: N-terminal GST; dsDNA, one strand shown
T10 sequence: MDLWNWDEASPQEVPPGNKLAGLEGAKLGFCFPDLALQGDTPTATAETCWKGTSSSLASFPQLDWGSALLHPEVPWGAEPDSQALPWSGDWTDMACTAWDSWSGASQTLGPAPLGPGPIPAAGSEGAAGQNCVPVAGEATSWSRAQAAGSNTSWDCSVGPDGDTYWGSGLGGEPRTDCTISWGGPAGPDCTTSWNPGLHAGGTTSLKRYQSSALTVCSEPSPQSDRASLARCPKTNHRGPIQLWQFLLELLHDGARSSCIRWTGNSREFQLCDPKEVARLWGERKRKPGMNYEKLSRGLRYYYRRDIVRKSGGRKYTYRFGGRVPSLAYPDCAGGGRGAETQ
Outline: as §1

[17] = molecular target: T11, ELF3 (Homo sapiens, UniProt P78545 1-371); settings: protein: recombinant; tags: N-terminal GST; dsDNA, one strand shown
T11 sequence: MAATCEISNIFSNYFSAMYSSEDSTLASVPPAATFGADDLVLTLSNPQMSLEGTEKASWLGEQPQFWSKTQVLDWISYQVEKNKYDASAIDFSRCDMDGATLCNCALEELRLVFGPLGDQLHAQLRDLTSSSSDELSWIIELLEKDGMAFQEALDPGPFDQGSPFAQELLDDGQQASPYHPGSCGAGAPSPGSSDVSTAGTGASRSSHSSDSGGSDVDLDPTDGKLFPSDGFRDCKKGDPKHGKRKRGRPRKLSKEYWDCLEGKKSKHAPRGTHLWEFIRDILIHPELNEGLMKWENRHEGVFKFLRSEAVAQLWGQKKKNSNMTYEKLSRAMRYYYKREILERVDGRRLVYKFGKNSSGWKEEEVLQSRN
Outline: as §1

[18] = molecular target: CRX (Homo sapiens, UniProt O43186 1-299); settings: protein: recombinant; tags: N-terminal GST; dsDNA, one strand shown
Outline: as §1

[19] = molecular target: ETV1 (Homo sapiens, UniProt P50549 1-477); settings: protein: recombinant; tags: N-terminal GST; dsDNA, one strand shown
Outline: as §1

ELF4, sequence (Q99607 whole entry): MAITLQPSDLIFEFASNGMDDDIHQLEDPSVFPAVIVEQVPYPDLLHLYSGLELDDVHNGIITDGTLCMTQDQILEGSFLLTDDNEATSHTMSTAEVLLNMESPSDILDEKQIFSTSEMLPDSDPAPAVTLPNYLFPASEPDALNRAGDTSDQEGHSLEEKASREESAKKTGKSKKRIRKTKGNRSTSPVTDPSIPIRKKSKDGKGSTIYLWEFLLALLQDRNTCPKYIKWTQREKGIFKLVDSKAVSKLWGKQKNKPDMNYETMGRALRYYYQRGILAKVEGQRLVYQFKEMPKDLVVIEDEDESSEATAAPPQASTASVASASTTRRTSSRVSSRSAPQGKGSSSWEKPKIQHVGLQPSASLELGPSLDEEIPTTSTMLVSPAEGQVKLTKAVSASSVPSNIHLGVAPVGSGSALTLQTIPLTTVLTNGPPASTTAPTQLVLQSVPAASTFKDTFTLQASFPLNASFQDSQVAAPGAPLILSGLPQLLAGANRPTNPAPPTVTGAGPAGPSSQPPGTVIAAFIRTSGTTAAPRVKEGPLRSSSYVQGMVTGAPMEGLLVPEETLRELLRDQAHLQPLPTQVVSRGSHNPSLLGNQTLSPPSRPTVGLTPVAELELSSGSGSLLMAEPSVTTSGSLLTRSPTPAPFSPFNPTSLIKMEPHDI
SPIB, sequence (Q01892 whole entry): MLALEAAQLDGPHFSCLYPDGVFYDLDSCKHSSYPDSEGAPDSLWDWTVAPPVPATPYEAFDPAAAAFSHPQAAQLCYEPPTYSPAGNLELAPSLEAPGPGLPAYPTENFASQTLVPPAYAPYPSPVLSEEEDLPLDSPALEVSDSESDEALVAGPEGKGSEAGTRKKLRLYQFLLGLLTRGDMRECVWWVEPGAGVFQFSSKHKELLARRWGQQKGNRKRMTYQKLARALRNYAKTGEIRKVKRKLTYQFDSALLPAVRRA
ETV1, sequence (P50549 whole entry): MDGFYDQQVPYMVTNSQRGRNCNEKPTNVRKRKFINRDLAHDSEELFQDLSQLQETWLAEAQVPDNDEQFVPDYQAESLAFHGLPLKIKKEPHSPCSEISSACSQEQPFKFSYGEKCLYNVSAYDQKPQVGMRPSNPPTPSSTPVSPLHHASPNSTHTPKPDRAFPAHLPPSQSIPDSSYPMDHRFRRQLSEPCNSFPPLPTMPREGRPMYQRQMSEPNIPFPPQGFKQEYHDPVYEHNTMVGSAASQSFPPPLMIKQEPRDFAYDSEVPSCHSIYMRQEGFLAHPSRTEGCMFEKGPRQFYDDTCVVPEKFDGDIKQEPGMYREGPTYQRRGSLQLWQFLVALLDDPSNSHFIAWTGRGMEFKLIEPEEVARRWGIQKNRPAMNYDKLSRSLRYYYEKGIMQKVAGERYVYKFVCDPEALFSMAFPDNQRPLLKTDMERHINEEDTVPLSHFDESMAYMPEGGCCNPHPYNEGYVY
CRX, sequence (O43186 whole entry): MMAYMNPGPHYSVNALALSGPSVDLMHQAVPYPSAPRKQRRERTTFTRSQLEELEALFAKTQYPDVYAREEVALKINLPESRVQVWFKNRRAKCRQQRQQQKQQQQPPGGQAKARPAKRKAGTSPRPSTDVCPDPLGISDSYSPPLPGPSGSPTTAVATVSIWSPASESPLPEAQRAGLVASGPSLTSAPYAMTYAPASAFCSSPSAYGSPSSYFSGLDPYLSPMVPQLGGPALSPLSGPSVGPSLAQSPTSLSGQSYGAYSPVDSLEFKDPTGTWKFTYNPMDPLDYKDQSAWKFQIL
ETV5, sequence (P41161 whole entry): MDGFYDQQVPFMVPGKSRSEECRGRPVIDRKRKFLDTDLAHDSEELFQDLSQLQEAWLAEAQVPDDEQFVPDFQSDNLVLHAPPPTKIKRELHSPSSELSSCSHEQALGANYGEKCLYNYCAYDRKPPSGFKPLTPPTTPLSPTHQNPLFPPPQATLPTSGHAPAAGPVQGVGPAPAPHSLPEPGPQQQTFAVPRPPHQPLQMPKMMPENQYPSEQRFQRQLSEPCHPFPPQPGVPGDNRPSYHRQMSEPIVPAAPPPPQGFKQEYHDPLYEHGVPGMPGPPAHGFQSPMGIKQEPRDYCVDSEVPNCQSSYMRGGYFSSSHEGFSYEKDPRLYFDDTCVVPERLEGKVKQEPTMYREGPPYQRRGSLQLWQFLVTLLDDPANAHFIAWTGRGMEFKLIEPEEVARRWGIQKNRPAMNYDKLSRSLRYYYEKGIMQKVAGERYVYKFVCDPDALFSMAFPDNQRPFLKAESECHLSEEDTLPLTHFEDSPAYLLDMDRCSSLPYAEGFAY
ELF1, sequence (P32519 whole entry): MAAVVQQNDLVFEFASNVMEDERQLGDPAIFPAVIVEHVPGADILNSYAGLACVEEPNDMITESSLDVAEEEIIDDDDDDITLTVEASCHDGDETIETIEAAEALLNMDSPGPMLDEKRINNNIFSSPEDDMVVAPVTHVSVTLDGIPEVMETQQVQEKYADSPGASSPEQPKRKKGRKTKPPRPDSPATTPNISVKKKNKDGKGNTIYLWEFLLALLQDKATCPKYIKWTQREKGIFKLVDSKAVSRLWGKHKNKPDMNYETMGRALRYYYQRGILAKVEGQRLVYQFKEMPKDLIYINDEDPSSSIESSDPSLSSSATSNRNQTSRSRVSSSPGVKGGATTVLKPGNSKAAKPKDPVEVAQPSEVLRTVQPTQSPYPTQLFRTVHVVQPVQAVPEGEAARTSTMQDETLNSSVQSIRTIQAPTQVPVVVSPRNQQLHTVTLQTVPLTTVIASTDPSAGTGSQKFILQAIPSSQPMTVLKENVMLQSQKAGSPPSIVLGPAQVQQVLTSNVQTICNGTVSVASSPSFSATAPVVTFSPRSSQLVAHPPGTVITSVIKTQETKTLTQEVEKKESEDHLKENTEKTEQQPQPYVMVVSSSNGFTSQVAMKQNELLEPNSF
HSF1, sequence (Q00613 whole entry): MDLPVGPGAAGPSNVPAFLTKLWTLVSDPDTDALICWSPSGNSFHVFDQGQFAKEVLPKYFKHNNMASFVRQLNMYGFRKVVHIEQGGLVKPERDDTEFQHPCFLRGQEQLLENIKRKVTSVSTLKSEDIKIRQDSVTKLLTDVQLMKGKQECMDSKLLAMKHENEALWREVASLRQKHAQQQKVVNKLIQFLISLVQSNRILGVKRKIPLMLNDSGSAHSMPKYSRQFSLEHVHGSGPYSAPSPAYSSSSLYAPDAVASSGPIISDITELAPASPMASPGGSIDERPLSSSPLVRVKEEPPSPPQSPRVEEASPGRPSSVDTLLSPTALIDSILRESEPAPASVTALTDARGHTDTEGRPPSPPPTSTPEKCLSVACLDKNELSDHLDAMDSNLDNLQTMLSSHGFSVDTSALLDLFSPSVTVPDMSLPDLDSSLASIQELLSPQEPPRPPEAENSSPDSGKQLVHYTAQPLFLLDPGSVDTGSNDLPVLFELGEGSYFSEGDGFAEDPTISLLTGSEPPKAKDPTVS

In the case of CTCTTG, the binding signal [1] is reported as 1.4 fold enrichment (6-mer frequency, TF over GST control), the binding signal [2] is reported as 1.33 fold enrichment (6-mer frequency, TF over GST control) and the binding signal [3] is reported as 1.41 fold enrichment (6-mer frequency, TF over GST control). For the same sequence, the binding signal [4] was 1.29 fold enrichment (6-mer frequency, TF over GST control), the binding signal [5] was 1.36 fold enrichment (6-mer frequency, TF over GST control) and the binding signal [6] was 1.3 fold enrichment (6-mer frequency, TF over GST control). The binding signal [7] was 1.3 fold enrichment (6-mer frequency, TF over GST control), the binding signal [8] was 1.43 fold enrichment (6-mer frequency, TF over GST control) and the binding signal [9] was 1.53 fold enrichment (6-mer frequency, TF over GST control). The binding signal [10] was 1.34 fold enrichment (6-mer frequency, TF over GST control), the binding signal [11] was 1.41 fold enrichment (6-mer frequency, TF over GST control) and the binding signal [12] was 1.24 fold enrichment (6-mer frequency, TF over GST control). For the same sequence, the binding signal [13] was 1.35 fold enrichment (6-mer frequency, TF over GST control), the binding signal [14] was 1.42 fold enrichment (6-mer frequency, TF over GST control) and the binding signal [15] was 1.52 fold enrichment (6-mer frequency, TF over GST control). For the same sequence, the binding signal [16] was 1.36 fold enrichment (6-mer frequency, TF over GST control), the binding signal [17] was 1.22 fold enrichment (6-mer frequency, TF over GST control) and the binding signal [18] was 1.21 fold enrichment (6-mer frequency, TF over GST control). The binding signal [19] was 1.41 fold enrichment (6-mer frequency, TF over GST control).
